Results taken from PubChem BioAssay AID1745847 (National Center for Advancing Translational Sciences (NCATS), 2022).
The whole screen tested about 2,100 compounds, of which about 670 (32%) were called active. About 50% were inconclusive and are not listed. This is one part of the list. A number with no mark means an inactive call. Calls follow the shape of the dose curve; as a rule, active = well fitted inhibition curve with a large enough effect; inconclusive = small, poorly fitted or top-dose-only effect; inactive = no such curve, though single readings can be large or run the other way.

Test: CMV-Luciferase Counterscreen for Inhibitors of ATXN expression; also: nearly all actives have a fitted effect of over 55% in size
Conditions: HEK-293 CMV-luciferase reporter, luminescence, 24 h; series mostly up to 57.5 µM; activity change, negative = inhibition: at the top concentration
% is scaled to controls: 0 for no effect and ±100 for the full control effect; potency is read from the fitted curve at half-maximal effect.

Compound	Potency	activity change, negative = inhibition
COc1ccc(-c2noc(CCCC(=O)NC3CCCC3)n2)cc1	7.94 µM (active)	–
Cc1ccnc(NC(=O)CCCc2c[nH]c3ccccc23)c1	–	484% [at 11.4 µM]
CN(C)CCNC(=O)c1ccc(Cl)c2cc3ccccc3nc12	10 µM (active)	–
Cc1nc2cc(NC(=O)CSc3nc4c(C)cccc4cc3C#N)ccc2s1	–	-19.4%
O=C(CCSc1nc2ccccc2s1)N/N=C/c1c(O)ccc2ccccc12	7.94 µM (active)	–
NC(=O)c1cccc(-c2ccnc3c2CC(C(=O)Nc2cccc(C(F)(F)F)c2)O3)c1 (configuration not stated)	3.98 µM (active)	–
CC1CCN(Cc2c(C(=O)N/N=C/c3cc(Cl)ccc3O)nnn2-c2nonc2N)CC1	0.562 µM (active)	–
COC(=O)c1c(NC(=O)c2ccc([N+](=O)[O-])o2)sc2c1CCN(C(C)C)C2	15.8 µM (active)	–
CCOC(=O)COc1ccc(Br)cc1/C=C/c1[nH]c(=O)[nH]c(=O)c1[N+](=O)[O-]	–	3.24% [at 11.4 µM]
CN(C)CCNC(=O)c1cccc(-c2cnc3c(NC=O)cc(-c4cccs4)cn23)c1	–	0.48%
CCc1ccc(CNC(=O)C2CCN(c3nnc(C)c4c(C)n(-c5ccc(C)cc5)nc34)CC2)cc1	–	-27.5%
CCN1CCS/C1=C\C=C\C1=[N+](CC)CCS1	3.98 µM (active)	–
O=c1c2c(-c3ccccc3)csc2nc2c3ccccc3c(NCCN3CCOCC3)nn12	–	-12% [at 11.4 µM]
CC(C)C(=O)NC(c1cccc([N+](=O)[O-])c1)c1ccc2cccnc2c1O (configuration not stated)	2.82 µM (active)	–
CN(C)CCCN(C(=O)c1ccc(S(=O)(=O)N2CCCCCC2)cc1)c1nc2ccc(Br)cc2s1	–	-16.1% [at 11.4 µM]
CCc1nc2ccc(C(=O)Nc3cc(-c4ccccc4)ccc3OC)cn2c1N(CC)CC(=O)N(C)C	31.6 µM (active)	–
Cc1ccc(CN2CCC(c3cc(-c4ccc(Cl)cc4)n[nH]3)CC2)cc1	22.4 µM (active)	–
N#Cc1nc(Cc2cccc3ccccc23)oc1NCc1ccc(F)cc1	12.6 µM (active)	–
CCN1CCN(c2ccc(S(=O)(=O)N3CCCCC3)cc2NC(=O)c2ccc([N+](=O)[O-])s2)CC1	3.16 µM (active)	–
CN1CCN(CCNC(=O)c2ccc3nc(-c4ccc(F)cc4)c(-c4ccc(F)cc4)nc3c2)CC1	–	-29.4%
CCC(=O)NC(c1cc(Cl)c2cccnc2c1O)C(C)C (configuration not stated)	3.98 µM (active)	–
CN(C)CCNc1ncnc2c1sc1nc(N3CCCC3)c3c(c12)CC(C)(C)OC3	–	42.2%
COc1cc(C=CC(=O)c2cc(OC)c(OC)c(OC)c2)cc(OC)c1OC	12.6 µM (active)	–

Compound	Potency	activity change, negative = inhibition
O=C(N/N=C/c1cc(Br)ccc1O)C(c1ccncc1)N1CCOCC1 (configuration not stated)	10 µM (active)	–
COc1cccc(/C=N/NC(=O)CSc2ccccc2C)c1O	7.08 µM (active)	–
CCN(CC)S(=O)(=O)c1cc(NC(=O)C2CCN(c3ncnc4sc(C)c(C)c34)CC2)ccc1Cl	–	52%
O=C(Nc1ccc(NC(=O)c2ccc(Cl)cc2Cl)cc1)c1cccs1	–	-4.86%
Cc1c(N=C2N=C(NC(=O)Nc3ccc(Cl)cc3)c3ccccc32)c(=O)n(-c2ccccc2)n1C	–	-6.01%
CC(=O)Nc1ccc(N(CC(O)Cn2c3ccccc3c3ccccc32)S(=O)(=O)c2ccc(C)cc2)cc1 (configuration not stated)	20 µM (active)	–
Cc1cccc(NC(=O)c2ccc(S(=O)(=O)N(C)c3ccccc3)cc2)n1	14.1 µM (active)	–
FC(F)(F)c1cc(-c2ccccn2)nc2cc(-c3ccccc3)nn12	–	-0.328%
CCn1c2ccccc2c2cc(NC(=O)COC(=O)c3cccc(S(=O)(=O)NC)c3)ccc21	–	21.7%
Cc1ccc(S(=O)(=O)Nc2cccc3cccnc23)c([N+](=O)[O-])c1	–	80.5%
Cc1ccc(/C=C2\SC(=S)N(CCCC(=O)Nc3ccccc3C(=O)O)C2=O)cc1	2 µM (active)	–
O=C(N/N=C/c1c(O)ccc2ccccc12)c1cccc(C(F)(F)F)c1	2.82 µM (active)	–
COCCNc1nc(-c2cc(C)n(CCc3ccc(OC)cc3)c2C)cs1	–	-10.1%
CN(C)C(=O)CSc1nc(-c2ccccc2)nc2c1CCCC2	–	-18.6%
COc1ccc(C(CCNC(C)c2ccccc2)c2ccc(F)cc2)cc1 (configuration not stated)	–	-22.5%
Cc1cnc(NC(=O)CCCc2nc3ccccc3s2)s1	–	91.3%
C(=NN1CCCCCC1)c1ccc2ccccc2n1	15.8 µM (active)	–
COc1ccc(CSCC(=O)N/N=C/c2ccccc2O)cc1	25.1 µM (active)	–
CC(C)CCNC(=O)COc1cccc2c1OC(C)(C)C2	–	-14.5%
CCN(CC)c1cc(C)c2cc(NC(=O)c3ccccc3OC)ccc2n1	–	-29.6%
O=C(N/N=C/c1cc(Br)ccc1OC(=O)c1ccc(Br)cc1)c1ccncc1	3.98 µM (active)	–
COc1ccc(-c2c[n+]3c(n2-c2ccc(C)cc2)CCCCC3)cc1	6.31 µM (active)	–
CN(C)S(=O)(=O)c1ccc(-c2csc(N/N=C/c3ccco3)n2)cc1	2.51 µM (active)	–

Compound	Potency	activity change, negative = inhibition
OCCNc1c2ccccc2nc2c(F)c(F)c(F)c(F)c12	7.94 µM (active)	–
O=C(NCCc1cn2ccccc2n1)c1cc(COc2ccc3ncccc3c2)on1	14.1 µM (active)	–
Nc1nonc1-n1nnc(C(=O)N/N=C/c2ccccc2O)c1CN1CCCC1	10 µM (active)	–
O=C(/C=C\c1ccco1)Nc1nc(-c2ccc3ccccc3c2)cs1	3.16 µM (active)	–
CN(C)c1ccc(Cc2cc3c(O)ccc(O)c3cc(Cc3ccc(N(C)C)cc3)c2=O)cc1	–	-9.62% [at 11.4 µM]
COc1cc(C(=O)Oc2cccc(Nc3ncnc4ccccc34)c2)cc(OC)c1OC	3.98 µM (active)	–
CCOC(=O)C(C(C)=O)c1c(Br)c(O)c(O)c2c(C(=O)c3ccc(C)cc3)coc12 (configuration not stated)	2.51 µM (active)	–
O=C(N/N=C/c1cc(Br)cc([N+](=O)[O-])c1O)c1ccc(NC(=O)c2ccc(F)cc2)cc1	3.16 µM (active)	–
O=c1c2ccc(Cl)cc2nc(-c2ccc([N+](=O)[O-])cc2)n1O	7.94 µM (active)	–
CCCc1cnc(NCCNCC(O)COc2ccc(Cl)c(Cl)c2)nc1 (configuration not stated)	31.6 µM (active)	–
Cc1nc(SC2CC(=O)N(c3ccccc3)C2=O)n[nH]1 (configuration not stated)	–	-2.55%
Cn1c(CCc2nc3ccccc3[nH]2)nnc1SCC#N	–	-22.2%
S=C(Nc1ccccc1)Nc1ccc(OCc2ccc(Cl)cc2Cl)cc1	3.55 µM (active)	–
CCOc1ccc(/C=C/[N+](=O)[O-])c2ccccc12	15.8 µM (active)	–
O=C(Nc1ccc2oc(=O)ccc2c1)c1ccc(-c2cccc(Cl)c2)o1	–	-21.8%
C/C(=N\OCC(=O)N/N=C/c1ccccc1O)c1cccs1	12.6 µM (active)	–
CCN1CCN(CCCNC(=O)c2ccc(/C=C3/Sc4ccccc4N(Cc4ccccc4F)C3=O)cc2)CC1	–	12.2%
CCOC(=O)c1ccc(/C=C2/C=C(c3ccccc3)N(c3ccc(Cl)c(C(=O)O)c3)C2=O)cc1	12.6 µM (active)	–
Oc1ccc(CN2CCC(Cc3ccccc3)CC2)c2cccnc12	–	-19.8% [at 11.4 µM]
CCc1c(C)nc2ncnn2c1N1CCC(C(=O)Nc2ccc(C)cc2)CC1	12.6 µM (active)	–
CCC(CC)C(=O)c1c[nH]c(C(=O)NCc2ccccn2)c1	–	5.87%
Cc1cc(C)nc(NNS(=O)(=O)c2ccc(F)c(Cl)c2)n1	–	-15.9% [at 11.4 µM]
COc1ccc(C(=O)NC(=S)NNC(=O)c2c(-c3ccccc3)noc2C)cc1OC	10 µM (active)	–

Compound	Potency	activity change, negative = inhibition
O=C(Nc1nc(-c2ccc(S(=O)(=O)N3CCOCC3)cc2)cs1)c1ccccc1	1.12 µM (active)	–
CCOC(=O)c1c(NC(=O)COC(=O)Cn2cnc3ccccc32)sc(C)c1C	–	20.6%
Cc1cc(O)c(C(C)C)cc1N=Cc1ccccc1[N+](=O)[O-]	–	-23.9%
CN(C)CCNC(=O)c1cccc(-c2cnc3c(NC=O)cc(-c4cccc(C(F)(F)F)c4)cn23)c1	22.4 µM (active)	–
Cc1ccc(C(NC(=O)C2CCN(Cc3ccc(Cl)c(Cl)c3)CC2)c2ccccn2)cc1 (configuration not stated)	28.2 µM (active)	–
Cc1ccc(C)c(N2CCN(C(=O)C34CC5CC(C3)CC(n3nnc(C)n3)(C5)C4)CC2)c1	11.2 µM (active)	–
O=C(O)COc1ccc2oc3ccccc3c2c1	–	-24.7% [at 11.4 µM]
N#CC1=C(N)N2C(=C(C#N)C1c1ccc(Br)cc1)Nc1ccccc12 (configuration not stated)	0.631 µM (active)	–
CCc1ccc(-c2nc(CS(=O)CC(=O)NCc3ccco3)c(C)o2)cc1 (configuration not stated)	0.501 µM (active)	–
COc1cccc(-c2cc3nc(-c4ccccc4)cc(N4CCN(C(=O)c5ccoc5)CC4)n3n2)c1	3.16 µM (active)	–
N/C(=C\C(=O)c1cc(Cl)ccc1O)C(Cl)(Cl)Cl	–	21.6% [at 11.4 µM]
O=c1[nH]c(CN2CCN(c3ncccn3)CC2)nc2c(Br)cc(Br)cc12	–	-16.4% [at 11.4 µM]
Cc1cc(N2CCN(c3nc(-c4ccccc4)cs3)CC2)c2ccccc2n1	3.55 µM (active)	–
O=C(CN1C(=O)c2ccccc2S1(=O)=O)c1ccc(O)c(O)c1	0.794 µM (active)	–
NS(=O)(=O)c1ccc(CCNC(=O)c2cc(-c3ccccn3)nc3ccc(Br)cc23)cc1	–	-21.8%
CN(C)CCNc1ncnc2c1ncn2[C@H]1CN(Cc2ccc(-c3ccccc3)cc2)C[C@@H](CO)O1	–	-29.3%
O=C1c2cccc3cc([N+](=O)[O-])cc(c23)C(=O)N1CCN1CCCC1	0.794 µM (active)	–
O=c1c2c(nc3c(-c4cccc(Br)c4)c[nH]n13)CCCC2	3.55 µM (active)	–
COc1ccccc1C(=O)NNC(=S)NC(=O)c1ccco1	7.94 µM (active)	–
COc1ccc(Cl)cc1S(=O)(=O)N1CCN(C(=O)c2n[nH]c(=O)c3ccccc23)CC1	–	-26.4% [at 11.4 µM]
O=C(Nc1ccc(Oc2ccc(NC(=O)Nc3ccc([N+](=O)[O-])cc3)cc2)cc1)Nc1ccc([N+](=O)[O-])cc1	2.82 µM (active)	–
C=CS(=O)(=O)c1c2cc(OC)ccc2nc2ccc(OC)cc12	–	-18.3%
Cc1c(C(=O)N/N=C/c2c(O)ccc3ccccc23)nnn1-c1nonc1N	0.282 µM (active)	–
